# D1 antag – human D1 dopamine receptor antagonism. HEK293 TREx D1 cells, calcium flux, dopamine EC80; active compounds read low. activity change, negative = inhibition, % at 10 µM. 360,000 compounds, 3.2% hits. AID 504652; in the data active = activity change below about -30%; also: % is scaled to controls: 0 for no effect and ±100 for the full control effect
# Target sequence (P21728 whole entry, looked up): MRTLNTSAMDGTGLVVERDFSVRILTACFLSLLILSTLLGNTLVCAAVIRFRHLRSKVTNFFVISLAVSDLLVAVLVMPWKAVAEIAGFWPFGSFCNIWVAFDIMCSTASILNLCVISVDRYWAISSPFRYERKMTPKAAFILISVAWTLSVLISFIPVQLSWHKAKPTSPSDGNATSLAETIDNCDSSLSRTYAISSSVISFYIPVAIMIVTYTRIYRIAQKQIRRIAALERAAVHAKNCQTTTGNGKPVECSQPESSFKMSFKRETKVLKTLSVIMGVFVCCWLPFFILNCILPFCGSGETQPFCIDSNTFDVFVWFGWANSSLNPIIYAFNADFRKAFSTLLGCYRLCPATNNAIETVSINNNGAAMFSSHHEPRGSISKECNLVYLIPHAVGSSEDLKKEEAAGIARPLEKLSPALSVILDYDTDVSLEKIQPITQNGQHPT
#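 Tetracycline-induced HEK293 T-REx cells with force-coupled D1 receptor were loaded with a no-wash calcium dye. Compound was added after a 10 s baseline and read kinetically for 180 s; EC80 dopamine was then added and calcium flux followed another 180 s.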
# TRHR ag – agonists of human TRH receptor | activation, % at 2 µM | P34981 | 360,000 compounds, 0.18% hits | TRHR cells, calcium flux fluo-8, FDSS agonist mode; also: 0% is about no effect
#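 TRHR-expressing cells loaded with fluo-8 calcium dye; 23 nL library compound pin-transferred, kinetic FDSS fluorescence (Ex 480/Em 530) recorded about 180 s for agonist-induced calcium release, before a 10 nM TRH EC20 addition for potentiator mode.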
# D1 ag – agonists of human D1 dopamine receptor; HEK293 T-REx D1 cells, calcium flux, agonist mode; activation, % at 2 µM; 360,000 compounds, 1% hits; AID 504660; also: 0% is about no effect
#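 Tetracycline-induced HEK293 TREx D1 cells, force-coupled to calcium signalling, were dye-loaded with a no-wash calcium kit. Compound was pin-added after a 10 s baseline. Fluorescence was read kinetically at 1 cycle/s for 180 s, with calcium rises flagged as agonism.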
# D1 PAM – human D1 dopamine receptor positive modulation; P21728; HEK293 TREx D1 cells, calcium flux, dopamine EC20 potentiation; potentiation, % at 10 µM; 360,000 compounds, 0.036% hits; AID 504651; in the data active = potentiation above about 30%; also: 0% is about no effect
# TRHR enhancer – TRH receptor (human) allosteric enhancement. P34981. enhancement, % at 2 µM. 360,000 compounds, 0.66% hits. TRHR cells, fluo-8 calcium fluorescence, EC20 TRH enhancement; in the data active = enhancement above about 30%; also: 0% is about no effect
#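 TRHR-expressing cells loaded with fluo-8 calcium dye were read kinetically (ex 480/em 530) during compound addition, then stimulated with an EC20 of TRH (10 nM final). Enhancement of the Gq-mediated intracellular calcium response was scored.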
# GRP78 ERSR act – inducers of ER stress response in human glioma cells. U87-MG GRP78 promoter luciferase reporter, 16 h. Potency, µM, inactives show at the top dose activation, most hits filed as activators. 420,000 compounds, 0.02% hits; active = well fitted activation curve with a large enough effect; also: potency is read from the fitted curve at half-maximal effect; series mostly up to about 76 µM; % of control where 0% means no effect; nearly all actives have a fitted effect of over 35% in size
#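 ERSR induction read as luciferase luminescence (Bright-Glo, 10 min at room temperature) in stably transfected human U87-MG glioma cells exposed to compounds for 16 h, using GRP78 as sensor.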
# The depositor's hits bear a star; · = no result shown. Most compounds without a hit are left out; they make up all but 4% or so of the library. Rule as the data show it, unless noted: active = activation above about 30%; inactive = the rest.
SMILES,D1 antag,TRHR ag,D1 ag,D1 PAM,TRHR enhancer,GRP78 ERSR act
COC(=O)c1ccccc1NC(=O)Cn1cnc([N+](=O)[O-])c1,-89.4*,-0.7,5.2,-1.2,-2.0,-5.1%
CCN1C(=O)N/C(=C/c2ccc(C)o2)C1=O,7.4,0.3,5.7,-4.0,-1.1,-1.2%
CC(C)Cn1c2c(c(=O)[nH]c1=O)C(C(F)(F)F)(C(F)(F)F)N=C(CCC1CCCCC1)N2,-0.5,0.8,31.4*,7.5,5.4,-3.4%
O=C(NCc1ccccc1)C1CCCN1C(=O)Nc1ccccc1[N+](=O)[O-] (stereo unspecified),-30.9*,0.5,0.7,10.7,5.9,-3.1%
COC(=O)c1c(C)oc(C)c1S(=O)(=O)NCC1CC1,-5.2,-1.3,3.5,-10.6,1.8,-3.3%
CCc1ccc(NC(=O)c2cc3sc(Cl)cc3n2C)cc1,-42.7*,-0.4,2.7,-5.2,6.4,0.9%
CCOC(=O)c1ccc(N2CCCCC2)c(NS(=O)(=O)c2cccc(C(F)(F)F)c2)c1,-47.5*,0.8,4.6,-2.9,-8.1,3.0%
Cc1cc(NC(=O)CSc2ccc3nnc(-c4ccccn4)n3n2)no1,-32.1*,3.6,3.0,-10.9,1.1,-4.9%
O=C(CC1CCCCC1)Nc1nc2ccccc2s1,-8.8,1.3,5.8,2.5,36.1*,7.9%
CN(C)c1ccc(/C=C/c2ncnc3ccccc23)cc1,·,·,·,·,·,-1.6%
Cc1ccc(N2C(=O)C3C4C=CC(CNC(=S)Nc5ccc(F)cc5)(O4)C3C2=O)cc1 (stereo unspecified),-6.5,-0.7,7.2,-5.0,5.6,-0.4%
Cc1ccccc1OCCN1CCC(Cc2ccccc2)CC1,·,0.6,4.0,-10.5,-6.2,-4.7%
COCCn1c(=S)[nH]c2ccccc21,14.4,0.8,2.5,2.5,-2.4,-0.7%
CCSc1ncc(Cl)c(C(=O)Nc2ccccc2)n1,-14.5,-1.2,3.5,-16.2,36.4*,-2.1%
CSc1ccccc1NC(=O)CSc1nnc(CNC(=O)c2ccccc2F)n1C,4.9,0.1,48.3*,·,3.5,3.3%
O=C(Nc1ccc(Cl)cc1Cl)[C@@H]1CC=C[C@@H]2CCN(C3CC3)C(=O)[C@@H]21,·,·,·,·,·,-2.5%
C#Cc1ccc2c(c1)C(=O)N(C)Cc1c(C(=O)OCCCOC(=O)c3ncn4c3CN(C)C(=O)c3cc(C#C)ccc3-4)ncn1-2,·,·,·,·,·,-4.6%
Cc1nc2c(-c3ccc(F)cc3)c(C)nn2c(C)c1CCC(=O)NCc1cccc(Cl)c1,-38.9*,0.1,2.0,-7.0,15.0,-4.7%
COc1cc2c(cc1OC)C1Cc3ccc(OC)c(OC)c3CN1CC2 (stereo unspecified),-74.3*,-0.1,0.1,-14.0,1.2,-6.7%
Cc1c(C(=O)N2CCCC2)sc2ncnc(NCCCN3CCOCC3)c12,·,·,·,·,·,-6.1%
CSc1ccccc1NC(=O)c1ccc(CN2CCOCC2)cc1,0.2,-0.7,2.8,11.9,1.2,-3.5%
N#C/C(=C\c1ccc[nH]1)Sc1nc2ccccc2s1,-15.8,-0.9,3.0,-9.9,0.8,1.6%
CCn1c(C)nnc1SCC(=O)Nc1cccc(Cl)c1,-43.3*,-0.1,-3.6,0.3,1.6,-0.2%
O=C(NCC1CCCO1)C(c1ccncc1)N(Cc1cccs1)C(=O)CN1C(=O)c2ccccc2S1(=O)=O (stereo unspecified),0.2,-0.4,41.8*,7.0,4.6,-0.6%
O=C1c2ccccc2S(=O)(=O)N1Cc1cccc(S(=O)(=O)N2CCOCC2)c1,-21.5,0.5,7.5,-9.4,1.2,0.2%
SMILES,D1 antag,TRHR ag,D1 ag,D1 PAM,TRHR enhancer,GRP78 ERSR act
CC1CCN(C(=O)COc2cccc3c2CCN(C)C3=O)CC1,-32.2*,0.2,-0.4,-5.7,-1.7,1.7%
Cc1ccc(/C=C/c2nc3ccccc3c(=O)[nH]2)cc1,-39.6*,0.9,2.3,-4.3,1.5,-5.1%
COc1ccc(CN2CCOc3ccc(C(O)c4cccnc4)cc3C2)cc1O (stereo unspecified),·,·,·,·,·,-4.8%
C=CCOC(=O)C1=C[C@@H](c2ccc3c(c2)OCO3)C[C@@H](OCc2ccc(CO)cc2)O1,15.8,0.1,1.6,-1.1,-2.2,0.8%
C1=C(c2ccc(-c3ccccc3)cc2)Nc2ncnn2C1c1ccco1 (stereo unspecified),7.9,30.3*,61.4*,1.6,12.6,7.8%
CCC1CN(C(=O)Nc2cccc3c2CCCC3)c2cc(Cl)ccc2O1 (stereo unspecified),3.4,1.0,6.3,1.1,-0.9,-3.4%
O=C(CSc1ncccc1C(=O)O)Nc1ccc2c(c1)OCCO2,-3.6,0.4,2.6,-4.1,4.2,-7.7%
CCOC(=O)N1CCN(CC(O)COc2ccc(-c3ccccc3)cc2)CC1 (stereo unspecified),-31.4*,-0.2,7.9,-3.7,4.5,-2.4%
Cc1cccc(CC(=O)NCC(=O)NCc2cc(=O)n(C)c(=O)n2C)c1,5.3,0.8,-0.8,1.2,-3.5,-2.2%
O=C(NCc1ccco1)c1ccc2c(c1)N(Cc1ccc(Cl)cc1)CCS2,-37.1*,-0.2,1.6,-7.8,-1.8,-0.3%
COc1cc(C(=O)Nc2ccc(C(=O)c3ccncc3)cc2)cc(OC)c1OC,·,·,·,·,·,-2.4%
Cc1ccc(NC(=S)N/N=C2/CCCCc3ccccc32)cc1,-6.0,-0.5,0.8,-1.2,-3.0,3.8%
CC(C)CCC1(CCNC(C)c2cccs2)CCOC(C)(C)C1 (stereo unspecified),-35.9*,-0.4,2.7,-0.8,4.0,-3.6%
CCC1(c2ccccc2)NC(=O)N(CC(=O)N2CCc3ccccc32)C1=O (stereo unspecified),·,·,·,·,·,-2.3%
COc1cc(C(=O)Nc2ccc(S(=O)(=O)Nc3nccc(C)n3)cc2)cc(OC)c1OC,-11.6,-0.2,2.3,-1.6,-0.6,31.6µM*
COc1ccc(CCNC(=O)c2ccc3c(c2)N(Cc2cc(C)ccc2C)C(=O)c2ccccc2S3=O)cc1OC (stereo unspecified),-5.8,-0.3,9.8,-3.2,30.7*,-2.4%
O=C(CSc1nnc(-c2ccncc2)o1)NC1C2CC3CC(C2)CC1C3 (stereo unspecified),4.5,-0.3,2.2,-3.6,30.5*,-5.8%
CCN1CCN(CCOc2ccccc2OCc2ccccc2)CC1,-32.0*,0.1,4.1,-1.1,5.7,0.4%
COc1cc(OC)cc(C(=O)NC(=S)NNC(=O)[C@H]2C[C@@H]2c2ccccc2)c1,-8.7,7.1,87.6*,-3.5,-1.5,12.8%

# Source: PubChem BioAssay
